SW480 rerep = DNA re-replication induction in SW480 cells | SW480 DNA re-replication, Hoechst DNA content imaging, 48 h | Potency, µM (series often up to 46.1 µM), for inactives: top-dose re-replication activation, most hits filed as activators | hit rate 1.8% among 340,000 | AID 624297; further: potency means the concentration at half of the fitted maximal effect; % of control where 0% means no effect; nearly all actives have a fitted effect of over 55% in size
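SW480 cells exposed to compounds for 48 hr at 37 C, 5% CO2, then Hoechst-stained 40 min. Nuclear DNA content imaged by fluorescence scanning (405 nm excitation, 500-530 nm emission); re-replication scored as increased high-intensity nuclei.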
Chronic BCR inh = inhibitors of chronic active B-cell receptor signaling | ABC-DLBCL IkBa-CBG/CBR reporter, luminescence ratio, 4 h | Potency, µM (top dose mostly 46.1 µM), without a hit: at the top dose activity change, negative = inhibition, most hits filed as inhibitors | hit rate 0.05% among 340,000; active means well fitted inhibition curve with a large enough effect in the signal ratio, with a control signal flat, not every such curve was filed as active; inconclusive means small, poorly fitted or top-dose-only effect, or effect the other way, or a change in a side signal; the % refers to the signal ratio;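 further: potency means the concentration at half of the fitted maximal effect; plate controls were basal doxycycline-induced cells for no effect and cells given 10 µM MG132 for full effect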
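TMD8 human ABC-DLBCL cells with doxycycline-inducible IκBα–green luciferase fusion and unfused red luciferase, in 0.5% FBS medium; compounds up to 46 uM, 4 h at 37C. Green/red luminescence ratio, filter-overlap corrected, fitted to concentration-response curves.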
TDP1 cell noCPT = qHTS for Inhibitors of human tyrosyl-DNA phosphodiesterase 1 (TDP1): qHTS in cells in absence of CPT | hit rate 15% among 420,000 | DT40 Tdp1-/- hTDP1 cells, no CPT, ATP luminescence, 48 h | AID 686978, 2013 | Potency, µM (doses to about 46.2 µM), without a hit: top-dose activity change, negative = growth inhibition, most hits filed as inhibitors; further: potency means the concentration at half of the fitted maximal effect; on the % scale 0 is the no-effect control and ±100 the full control effect; nearly all actives have a fitted effect of over 55% in size
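Luminescent ATP content (CellTiter-Glo) served as the growth readout. Knockout chicken DT40 cells expressing human TDP1 were exposed to compounds without camptothecin for a minimum 48 hr at 37 °C.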
IL1B secr inh = inflammasome signaling inhibition, IL-1 beta readout | THP-1 LPS/ATP IL-1B secretion, AlphaLISA, 16 h; active compounds read low | activity change, % at 57.5 µM | hit rate 4.7% among 360,000; in the data active means activity change below about -50%; inconclusive means mostly about -30% to -49%; further: on the % scale 0 is the no-effect control and ±100 the full control effect
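Secreted IL-1B measured by AlphaLISA bead assay after 16 h compound exposure of THP-1 cells; compounds (final up to 57.5 uM) added 1 h before LPS (250 ng/mL) and ATP (1.25 mM) stimulation; lower signal means less secretion.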
MCF10A rerep = inducers of DNA re-replication in MCF 10A breast cells; MCF 10A DNA re-replication, Hoechst nuclear intensity, 48 h; Potency, µM (highest dose often 46.1 µM), without a hit: at the top dose activity, positive = re-replication, actives largely listed as activators; hit rate 2.9% among 350,000; AID 624296; further: potency means the concentration at half of the fitted maximal effect; % of control where 0% means no effect; nearly all actives have a fitted effect of over 50% in size
TDP1 cell CPT = DT40-hTDP1 cell growth loss with CPT. chicken DT40 Tdp1-/-;hTDP1 cells + 20 nM CPT, ATP luminescence, 48 h. Potency, µM (series often up to 46.2 µM), inactives show at the top dose activity change, negative = growth inhibition, most hits filed as inhibitors. hit rate 12% among 420,000. AID 686979; further: potency means the concentration at half of the fitted maximal effect; on the % scale 0 is the no-effect control and ±100 the full control effect; nearly all actives have a fitted effect of over 55% in size
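Cell growth measured by CellTiter-Glo luminescence after a minimum 48 h, 37 C compound exposure with 20 nM CPT in Tdp1-knockout DT40 cells stably expressing hTDP1, seeded 400/well; qHTS titration format.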
The depositor's hits bear a star; i = inactive; ? = inconclusive; / = no result shown; [ ] = another dose, or the depositor's remark. The list is not random: actives were taken first. Their share in the collection is about 19%. Unless noted, the call rests on the fitted dose curve; in most records, active means well fitted curve in the direction sought with a large enough effect; inconclusive means small, poorly fitted or top-dose-only effect, or another doubt; inactive means no such curve, though single readings can be large; an effect the other way counts as inactive or inconclusive.

SMILES	SW480 rerep	Chronic BCR inh	TDP1 cell noCPT	IL1B secr inh	MCF10A rerep	TDP1 cell CPT
COc1cc(S(=O)(=O)N(Cc2ccc(C)cc2)C2CCCCC2)ccc1-n1cnnn1	0%	8%	23µM*	15	5%	?
CC(NC(=O)Cn1cccc1C(=O)c1ccccc1)c1ccccc1 (centres undefined)	?	-1%	?	-10	-1%	13µM*
COc1ccc(CCNC(=O)COC(=O)c2ccc(F)c(S(=O)(=O)N3CCOCC3)c2)cc1	6%	-2%	14%	3	-3%	-3%
Cc1ccc(-n2ncc3c(NNC(=O)Cc4ccccc4)ncnc32)cc1	-17%	5%	?	0	23µM*	-14%
CC[C@@H]1OC(=O)[C@@H](C)[C@H](O[C@H]2C[C@@](C)(OC)[C@@H](O)[C@H](C)O2)C(C)[C@H](O[C@H]2O[C@@H](C)C[C@@H](N(C)C)[C@@H]2O)[C@@](C)(O)C[C@H](C)C(=O)[C@@H](C)[C@H](O)[C@@]1(C)O (some centres undefined)	/	/	-10%	/	/	16%
CCN(CC)S(=O)(=O)c1cccc(NC(=O)COc2ccc(C#N)cc2OC)c1	-10%	-4%	23µM*	34	11%	?
C[C@H](CO)N1C[C@H](C)[C@@H](CN(C)S(=O)(=O)c2ccccc2)OCCCC[C@H](C)Oc2ccc(NC(=O)CCC(F)(F)F)cc2C1=O	/	/	?	8	/	?
O=C(NCc1ccccn1)C(=O)N/N=C/c1ccccc1O	?	-12%	23µM*	146	8%	?
CCC1Sc2ccc(S(=O)(=O)Nc3ccc(OC)c(OC)c3)cc2NC1=O (centres undefined)	0%	2%	8.2µM*	-13	?	21µM*
CC(=O)c1cccc(NC(=O)Cn2nc(C(F)(F)F)c3c2CCC3)c1	/	/	-21%	/	/	?
CCOC(=O)C(CC)c1cc2n(c(=O)c1C#N)CCC21OCCO1 (centres undefined)	/	/	-13%	23	/	-15%
COc1ccccc1NS(=O)(=O)c1ccc(C)c(NS(=O)(=O)c2cc(C(=O)O)cc(C)c2C)c1	-8%	3%	0%	i	-7%	-10%
COc1ccc(C(O)c2ncc(-c3cccc(F)c3)[nH]2)cc1F (centres undefined)	/	/	?	-14	/	?
O=C(c1cn(-c2ccccc2)nc1-c1cccs1)N1CCOCC1	-2%	1%	-15%	-5	1%	-12%
Cc1ccc(C(=O)NC(=C(Cl)Cl)S(=O)(=O)c2ccc(Cl)cc2)cc1	?	?	18µM*	-64*	?	?
Cc1ccc2[nH]c(=O)c(CN(Cc3ccco3)C(=O)c3ccncc3)cc2c1	?	-7%	10µM*	18	?	10µM*
CC(=O)OC[C@@H]1CN(Cc2ccccc2)C[C@H](n2cnc3c(NC(C)C)ncnc32)O1	/	/	?	19	/	-9%
CCN(Cc1ccccc1)S(=O)(=O)c1ccc(-c2coc(C)n2)cc1	/	/	23µM*	/	/	13µM*
COc1cccc(C2c3c(-c4cc(Cl)c(C)cc4O)n[nH]c3C(=O)N2Cc2cccnc2)c1 (centres undefined)	4%	?	16µM*	?	23%	?
CCOC(=O)c1c(NC(=O)c2ccc(S(=O)(=O)N(C)C3CCCCC3)cc2)sc2c1CCN(C(C)C)C2	/	1%	7.3µM*	/	/	12µM*
CCC1(C)Cc2ccccc2-c2nc(NCCCO)n(-c3ccccc3)c(=O)c21 (centres undefined)	-1%	-22%	4.1µM*	-6	?	2.1µM*
O=C(Nc1ccccc1)N1CCN(c2cccc(C(F)(F)F)c2)CC1	-7%	-22%	12µM*	-50*	-8%	21µM*
CCCCCCOc1ccc(OC(=O)c2ccncc2)cc1	?	3%	23µM*	12	23µM*	13µM*
COc1ccc(C(=O)N/N=C\C(C)=C\c2ccccc2)cc1OC	6%	/	16µM*	-94*	?	?
Nc1nc2ccc(Cl)cc2cc1C(=O)NC1CC1	/	/	-16%	20	/	-9%
SMILES	SW480 rerep	Chronic BCR inh	TDP1 cell noCPT	IL1B secr inh	MCF10A rerep	TDP1 cell CPT
O=c1c2c3c(sc2nc(NCCO)n1CCc1ccccc1)CCCCC3	?	?	4.1µM*	-12	4.6µM*	5.8µM*
O=S(=O)(NCC1CCCO1)c1ccc(-c2ccc(Cl)cc2)cc1 (centres undefined)	-16%	1%	13µM*	6	-11%	12µM*
COC(=O)c1ccccc1NC(=O)N1CCC(N2CCN(Cc3ccc(F)cc3)C(=O)C2=O)CC1	/	/	-1%	/	/	3%
COc1ccc(/C=C2\CC/C(=C\c3ccc(OC)c(OC)c3)C2=O)cc1OC	?	?	21µM*	-6	?	16µM*
O=C(C(=O)N1CCN(c2ccc(F)cc2)CC1)c1cn(CC(=O)N2CCOCC2)c2ccccc12	0%	?	-13%	-19	-3%	-8%
FC(F)(F)c1nnc2ccc(NCc3ccccc3)nn12	1%	?	-28%	13	20%	11%
Cc1ccc(C)c(OCC(O)CN2CCC(Cc3ccccc3)CC2)c1 (centres undefined)	-4%	-19%	?	-60*	-3%	21µM*
COc1cc(-c2cnc3c(NC=O)cc(-c4ccc(S(C)(=O)=O)cc4)cn23)cc(OC)c1OC	/	/	18µM*	22	/	16µM*
OCCNCc1cccc2ccccc12	-5%	5%	6%	32	6%	13%
C/C=C1\COC(C(=O)NCc2ccccc2)(C(F)(F)F)C=C1C=C1CCCCC1 (centres undefined)	1%	/	?	-3	-13%	?
COc1ccc(OC)c(NC(=O)CSC2=Nc3ccccc3C3=NC(CCC(=O)NC4CCCCC4)C(=O)N23)c1 (centres undefined)	/	1%	-27%	/	/	0%
COc1cnc(-c2ccccc2)nc1OC	-12%	-4%	-9%	15	-2%	3%
C[C@@H]1CCCCO[C@@H](CN(C)S(=O)(=O)c2ccccc2)[C@@H](C)CN([C@H](C)CO)C(=O)c2cc(NS(=O)(=O)c3ccc(F)cc3)ccc2O1	/	/	21µM*	-24	/	?
O=C(NCc1ccncc1)c1cnn(-c2nccc(-c3cccs3)n2)c1C1CC1	/	/	-11%	/	/	-7%[9.04 µM]
COc1cccc(CN(C)CC(=O)Nc2ccccc2C(C)C)c1	3%	0%	16µM*	-13	17%	?
CCSc1ncc(Cl)c(C(=O)Nc2nc3ccc(S(C)(=O)=O)cc3s2)n1	/	/	-5%	/	/	-16%

High-throughput results as filed in PubChem BioAssay.
